# From PubChem BioAssay (NCI)
# This is part of a sample that, as a whole, favours compounds with a hit. Of some 83,000 tested, about 20% had one in any assay.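 Single-concentration screen, 48 h exposure, 96-well plates. Endpoint: percent growth. Below 10 = active.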 Values without a mark were called inactive. The source made the active and inactive calls.
# How the values were obtained:
# Test in all cases: NCI-60 one-dose screen, 48 h (100 = growth as untreated, 0 = no growth, -100 = all killed)
# Details in all cases: 10 µM unless noted
# HCT-15 colon = system: HCT-15 colon
# HT29 colon = system: HT29 colon
# SNB-75 CNS = system: SNB-75 CNS
# SNB-19 CNS = system: SNB-19 CNS
# U251 CNS = system: U251 CNS
# PC-3 prostate = system: PC-3 prostate
# SK-MEL-5 melanoma = system: SK-MEL-5 melanoma
# UACC-62 melanoma = system: UACC-62 melanoma
# LOX IMVI melanoma = system: LOX IMVI melanoma
# SK-MEL-28 melanoma = system: SK-MEL-28 melanoma
# SK-MEL-2 melanoma = system: SK-MEL-2 melanoma
# EKVX NSCLC = system: EKVX NSCLC
# SN12C renal = system: SN12C renal
# UO-31 renal = system: UO-31 renal
# TK-10 renal = system: TK-10 renal
# ACHN renal = system: ACHN renal
# CAKI-1 renal = system: CAKI-1 renal
# A498 renal = system: A498 renal
# CCRF-CEM leukemia = system: CCRF-CEM leukemia
# MOLT-4 leukemia = system: MOLT-4 leukemia
SMILES,growth (HCT-15 colon),growth (HT29 colon),growth (SNB-75 CNS),growth (SNB-19 CNS),growth (U251 CNS),growth (PC-3 prostate),growth (SK-MEL-5 melanoma),growth (UACC-62 melanoma),growth (LOX IMVI melanoma),growth (SK-MEL-28 melanoma),growth (SK-MEL-2 melanoma),growth (EKVX NSCLC),growth (SN12C renal),growth (UO-31 renal),growth (TK-10 renal),growth (ACHN renal),growth (CAKI-1 renal),growth (A498 renal),growth (CCRF-CEM leukemia),growth (MOLT-4 leukemia)
CCCCCCCCc1ccc(C(=O)Nc2ccc(C)c(OP(=O)(O)O)c2)cc1,95.5%,106%,89.8%,91%,92%,91.3%,103%,90.6%,92.9%,116%,109%,101%,95.1%,62.4%,107%,103%,102%,107%,42.9%,78.3%
Oc1cncc(-c2ccc3ncnc(N4CCc5cc(F)c(Cl)cc54)c3c2)c1,66.3%,57.8%,25.6%,38.6%,39.1%,57.4%,78.5%,71.8%,38.8%,77.6%,66.4%,59.2%,44.2%,35.7%,78.8%,46%,41.5%,-1.41% (active),76.2%,57.6%
Cc1nc(N)ncc1-c1ccc2ncnc(N3CCc4cc(F)c(Cl)cc43)c2c1,55.5%,67.2%,15.7%,68.3%,67%,54.4%,77.1%,71.8%,60.9%,107%,100%,20.3%,54.9%,27.6%,5.99% (active),27.2%,14.1%,25.3%,77.8%,11.1%
ClC(Cn1ncc2c(Nc3cccc(Br)c3)nc(SCCN3CCOCC3)nc21)c1ccc(Br)cc1 (stereo not given),-76.9% (active),-43% (active),59.8%,22.5%,-4.38% (active),21.3%,-89.9% (active),-44.3% (active),-89.4% (active),-46.4% (active),-11.9% (active),16.5%,26.2%,-65.7% (active),40.9%,7.98% (active),-28% (active),31.7%,-6.03% (active),-34.3% (active)
COc1ccc(C2=Nc3c(N)nc(N)nc3NC(c3ccc(Oc4nc(Nc5ccc(F)cc5)nc(N(C)C)n4)c(OC)c3)C2)cc1 (stereo not given),48.7%,46.4%,51%,76.5%,65.3%,49.1%,51.5%,98.3%,63.1%,93.2%,92.4%,67.2%,90.2%,52.5%,86.4%,99%,58%,68.9%,50.1%,18.4%
Nc1cc(-c2c[nH]c3ccc(Br)cc23)nc2cc(-c3c[nH]c4ccccc34)nn12,-67% (active),-54.8% (active),-11% (active),-77.6% (active),-83.3% (active),-21.1% (active),-96.4% (active),-89.4% (active),-86.8% (active),-98.5% (active),-66.8% (active),-67.5% (active),-66.3% (active),-54% (active),-57.3% (active),-35.5% (active),-48.6% (active),-77.3% (active),-13.8% (active),3.76% (active)
Oc1ccc(Cl)c(Nc2ncnc3c2cnn3CC(Cl)c2ccc(Br)cc2)c1 (stereo not given),37.9%,57.2%,3.71% (active),57.4%,53.5%,44.5%,48.8%,55.6%,0.654% (active),78.4%,84.8%,55.4%,43.9%,21.3%,47.1%,8.02% (active),18.3%,98.9%,59.8%,34.7%
Nc1nc(-c2ccccc2)c(N=Nc2ccc(Cl)cc2Cl)s1,-86% (active),-60.4% (active),-36.5% (active),-18.1% (active),-10.7% (active),-1.78% (active),-99.2% (active),-49.5% (active),-99.5% (active),-55.8% (active),-61.1% (active),-30.5% (active),-95% (active),-20% (active),-13.9% (active),-31.2% (active),-34.3% (active),-16.8% (active),-0.55% (active),-24.6% (active)
COc1cc(CNC(=O)C[C@H](C)CCC=C(C)C)ccc1OCc1cn(-c2ccc(Cl)c(Cl)c2)nn1,29.4%,78.3%,47.2%,81.3%,48.2%,65.9%,71.9%,69.3%,50.6%,89.3%,93.7%,77.2%,38.2%,60.8%,90.7%,71.5%,64%,79.9%,84.5%,68.7%
Cc1nn(-c2ccccc2)c2nc(C)n(CC(=O)N/N=C/c3cccc([N+](=O)[O-])c3)c(=O)c12,96.2%,102%,79.5%,77%,98.3%,80.1%,97.6%,81.3%,88.8%,106%,101%,76.8%,89.1%,69.7%,103%,104%,88%,95.8%,85.1%,88%
Nc1nc2cc(-c3ccc4ncnc(NCc5ccccc5)c4c3)ccc2o1,14.1%,37.2%,-83.9% (active),23%,9.55% (active),25.2%,0.196% (active),77.1%,-86.1% (active),10.7%,42.2%,0.598% (active),-33.7% (active),-73.4% (active),-28.5% (active),-62.4% (active),-24.9% (active),41.6%,29.6%,-20.1% (active)
C=CC(=O)N1CCN(c2ccc3nc4c(nc3c2C(F)(F)F)C(=O)c2ncccc2C4=O)CC1,1.18% (active),11.8%,82.3%,32.3%,-17.3% (active),-4.79% (active),-98.6% (active),-60% (active),-8.11% (active),30.5%,39.8%,30.4%,-44% (active),35.7%,111%,28.3%,36%,134%,-17.5% (active),-37.8% (active)
O=C(Nc1ccc(-c2ccc3c(c2)NC(=O)/C3=C\c2ccc[nH]2)cc1)Nc1cccc(Cl)c1,-32.5% (active),-61.5% (active),16.6%,19.8%,-52.4% (active),13.5%,-45.7% (active),-36.3% (active),-88.4% (active),-4.21% (active),-52.8% (active),-19.6% (active),40.7%,10.5%,-12.1% (active),-19.6% (active),-14.9% (active),21.6%,13.7%,5.1% (active)
C[C@H](NC(=O)c1ccc2c(-c3ccc(C(F)(F)F)cc3)cccc2c1)c1ccccn1,20.4%,26.6%,87.3%,42%,42.3%,34.2%,34.7%,60.3%,43.7%,74.6%,67.2%,22.8%,42%,13.6%,42.6%,41.1%,38.8%,72.5%,38.6%,19.4%
O=C(Nc1nc2ccc([N+](=O)[O-])cc2s1)Nc1ccc(Cl)cc1Cl,49.1%,64.7%,-24.4% (active),46.6%,11.4%,47.3%,27.5%,56%,34.8%,79.5%,65%,40.7%,29.4%,59.8%,40.9%,37.3%,57.2%,-0.785% (active),42.1%,33.9%
CN1C(=O)/C(=C/c2ccco2)S/C1=N/c1nccs1,93.8%,103%,97.4%,99.4%,111%,98.1%,98.9%,86.7%,97.7%,112%,108%,91.8%,100%,80.9%,130%,100%,91.7%,107%,96.8%,107%
